Shown is part of a subset that was picked to be rich in hits.
Pf Dd2 growth – Plasmodium falciparum Dd2 growth inhibition; 120,000 compounds, 4.3% hits; AID 1347417; P. falciparum Dd2 growth, SYBR Green, 72 h; Potency, µM (series often up to 28.9 µM), without a hit: at the top dose activity, negative = inhibition, most hits filed as inhibitors; active means well fitted inhibition curve with a large enough effect;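 further: plate controls were DMSO vehicle for no effect and reference drug for full effect; nearly all actives have a fitted effect of over 65% in size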
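Readout: SYBR Green fluorescence, 485 nm excitation, 535 nm emission, after ~16 h lysis at 37C. Before that, Dd2-infected red cells (2.5% hematocrit) grew 72 h with compound, 29 uM top final concentration.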
Starred values were filed as active, the others as inactive; i = inactive; ! = not confirmed by another sample; [ ] = remark or other dose. Potency means the concentration at half of the fitted maximal effect.

SMILES	Pf Dd2 growth
C=CCC1(C(=O)O)CCCN(Cc2cnc(NCc3ccccc3)nc2)C1 (stereo not drawn)	7%
CC(C)C(=O)NCC1CN(Cc2ccccc2)C(=O)c2c(ccnc2-c2ccc(OCC(=O)O)cc2)O1 (stereo not drawn)	1.1µM*
Cc1ccc(C)c(NC(=O)CN2C(=O)C3(SCC(=O)N3c3ccc(C)c(C)c3)c3ccccc32)c1 (stereo not drawn)	11µM*
Cc1ccc(CN(C)C2CCc3nn(C)c(=O)n3CC2)nc1 (stereo not drawn)	35%
CCC(=O)C1=C(c2cccc([N+](=O)[O-])c2)N(C(=O)CC)n2c(nnc2C2CCCCC2)S1	1.4µM*
CC(C)c1ccc(CC(=O)N2CCCc3ncc(C(=O)Nc4cccnc4)cc32)cc1	0.63µM*
CCOc1ccc(N2CC(c3nc4ccccc4n3CCOc3ccc(CC)cc3)CC2=O)cc1 (stereo not drawn)	-27%
CCOc1ccc(C(=O)N2CCC[C@H]2c2nc(-c3ccccc3Cl)no2)cc1	5%
COc1ccccc1C(=O)NC1CCCc2c1[nH]c1ccccc21 (stereo not drawn)	-22%
Cc1ccc(-n2c(C)nc3c(cnn3-c3ccccc3)c2=O)cc1	14%
Cc1cnc(CC2CCN(S(=O)(=O)c3cn(C)cn3)C2)n1C(C)C (stereo not drawn)	-12%
COCCCNC(=O)C1c2ccccc2CC(=O)N1Cc1ccccc1 (stereo not drawn)	-6%
Cc1cccc(NC(=O)c2c(NC(=O)c3ccco3)sc3c2CCC(C)C3)c1 (stereo not drawn)	i
COc1ccccc1Cn1c(CNS(=O)(=O)c2c(C)cc(C)cc2C)nc2cccnc21	13µM*
COc1cc(OC)cc(OCc2nc3c(n2Cc2ccccc2)C(=O)N(Cc2cccc(Cl)c2)CCN3)c1	7.9µM*
CCOCCCNC(=O)N1CCC(OC2CCN(Cc3ccccc3)CC2)CC1	-7%
O=C(NCc1cccc(F)c1)c1cnc2c(c1)N(C(=O)Cc1cccc(C(F)(F)F)c1)CCC2	13%
CCNC(=O)N1CCC(CCOC)(NC(=O)c2cccs2)CC1	i
O=C1NCCCN1C1CCN(Cc2ccccc2C(F)(F)F)CC1	i
Cc1ccc2nc(-c3cc(NC(=O)c4ccc5c(c4)OCCO5)ccc3Cl)oc2c1	13%
COc1ccc(C)cc1NC(=O)N(Cc1ccc2c(c1)OCO2)C1CCN(Cc2ccccc2)CC1	8.9µM*
Cc1cccc(C)c1OCCn1c(C2CC(=O)N(Cc3ccc(F)cc3)C2)nc2ccccc21 (stereo not drawn)	2.5µM*
O=C(c1cccc(F)c1)N1CCC(Oc2ccccc2)C1 (stereo not drawn)	0%
CCOc1ccc(C(=O)c2cn(Cc3ccc(OC)cc3)c3cc(OC)c(OC)cc3c2=O)cc1	10µM*
c1ccc(OCc2nc(C3CCCNC3)no2)cc1 (stereo not drawn)	5.6µM*
SMILES	Pf Dd2 growth
Cc1ccc(S(=O)(=O)c2cn(C)c3cc(N4CCN(c5ccccc5)CC4)c(F)cc3c2=O)cc1	-24%
CC(=O)Nc1ccc2c(c1)nc1n2[C@@H](CNC2CCOCC2)COC1	24%[44.1 µM]
Cc1nc(C2(C)CCN(C(=O)Cc3c(C)noc3C)CC2)no1	35%
CCOc1ccc(-c2oc3ccccc3c(=O)c2O)cc1OCC	10µM*
O=c1[nH]c(C2CCN(Cc3ccc(-c4cccnc4)cc3)CC2)nc2ccc(F)cc12	4.5µM*!
COc1ccc(-c2noc([C@@H]3C[C@H](NCc4ccc(F)cc4)CN3C)n2)cc1	-14%[44.1 µM]
COc1cccc(N2CCN(C(=O)CCc3conc3-c3ccccc3)CC2)c1	-12%
COc1ccc(S(=O)(=O)N(CCc2ccccc2)CC(=O)NCc2ccccc2)cc1	i
O=C(NCc1cccs1)c1ccc(CN2C(=O)NC3(CCOCC3)C2=O)cc1	-5%
O=C1NC(=NC2CCCC2)C2(CCCN([S+](=O)([O-])c3cccc(C(F)(F)F)c3)C2)N1c1cccnc1 (stereo not drawn)	-29%
CCOc1ccc(NC(=O)NC(C)c2c(-n3cccc3)sc(C)c2C)cc1 (stereo not drawn)	-23%
FC(F)(F)c1ccc2nc([C@H]3CCN(C4CCCCC4)C3)[nH]c2c1	7.9µM*
CCC(=O)N1C(C(=O)NCC2CCCO2)COC12CCC(C)CC2 (stereo not drawn)	-6%
CS(=O)(=O)N1CCC(N2C(=O)C(OCC3CC3)C23CCCCC3)CC1 (stereo not drawn)	-20%
O=C1CCCCCN1C1CCN(Cc2cccnc2)CC1	5%[44.1 µM]
O=C(c1ccccc1F)N1CCCN(c2cc(-c3ccccc3)[nH]n2)CC1	i
CCS(=O)(=O)N1CCC(N2C(=O)C3(CCCC3)C2c2ccccc2)CC1 (stereo not drawn)	i
CC(C)Oc1ccc(C(=O)N2C[C@@H]3CCN(C)C[C@]3(C(=O)O)C2)cc1	-26%
CCc1nc2c(c(-c3ccc(Cl)cc3)n1)CN(Cc1cccc(F)c1)CC2	10µM*
CN(C)C(=O)N1CCC2(CC1)CN(C(=O)CCc1c[nH]c3ccccc13)Cc1ccccc1O2	5µM*
Cc1ccccc1NC(=O)N(C)CC1CCOC1 (stereo not drawn)	12%[5.79 µM]
CCOc1ccccc1NC(=O)N1CCCCCCN(C)C(=O)CC1	-24%
Cn1cnc(S(=O)(=O)N2CCC(N3C(=O)C4(CCCCC4)C3c3ccncc3)CC2)c1 (stereo not drawn)	-16%
COC(=O)c1scc(-c2ccc(C)cc2)c1S(=O)(=O)Nc1ccc(NC(C)=O)cc1	i
O=c1[nH]c(C2CCCN(Cc3ccccc3)C2)nn1-c1ccc(Cl)cc1 (stereo not drawn)	i
SMILES	Pf Dd2 growth
CC1CCCN(C(=O)Cn2ccn3nc(-c4ccccc4)c(CO)c3c2=O)C1 (stereo not drawn)	i
Cc1noc(C)c1S(=O)(=O)N1CCOC[C@H](Oc2ccc(C(F)(F)F)cc2)C1	-1%[44.1 µM]
COCCCNC(=O)CCCN1C(=O)COc2ccc(C(=O)COc3cccc(C)c3C)cc21	-1%
COc1ccc(C(=O)Nc2ccc(-c3nnc4n3CCCCC4)cc2)cc1	11%
CCOC(=O)C1CCN(c2nc3ccccc3nc2Cl)CC1	i
CCc1nc(NCCOC)ncc1C(=O)O	-11%
COc1ccc2cc(CN3CCCC(C#N)C3)c(-c3cccs3)nc2c1 (stereo not drawn)	-17%
NC(=O)CNC(=O)[C@@]1(O)C[C@@H](O)[C@H](O)[C@@H](NC(=O)c2ccc(F)c(Cl)c2)C1	-3%[44.1 µM]
CCn1cc(-c2ccc(Cl)cc2)cc1C(=O)NCc1ccncc1	i
O=C(CC1=CCNCC1)N(Cc1ccccn1)CC1CCCO1 (stereo not drawn)	-19%
CN(C)C[C@H]1C[C@@H](CO)CN(C(=O)c2cc(-c3ccccc3F)n[nH]2)C1	12%
COc1cccc(C(=O)N2CCC(c3n[nH]c(=O)n3-c3ccccc3)CC2)c1OC	27%
CC1CCCCN1C(=O)CSc1n[nH]c(-c2ccccc2Cl)n1 (stereo not drawn)	8%
Cc1ncoc1C(=O)N1CCC(C2CCN(S(C)(=O)=O)CC2)C1 (stereo not drawn)	-12%
CCn1cc(CN2CCCC(c3nc(CCOc4cccc(C)c4)no3)C2)cn1 (stereo not drawn)	-20%
OC1(CN2CCN(CCc3ccccn3)CC2)CCCNC1 (stereo not drawn)	-3%
CC(C)NC(=O)c1ccc(Cn2ccn3nc4c(c3c2=O)CCCC4)cc1	-4%
COc1ccc(-c2nc(C3CC3)nc3c2CCN(Cc2cncs2)CC3)cc1	10µM*
CCCN(CC1CCOC1)C(=O)NCc1ccco1 (stereo not drawn)	31%[5.79 µM]

Source: PubChem BioAssay (National Center for Advancing Translational Sciences (NCATS))
